# Entries with a potency or affinity are not part of this list. A number with no mark means an inactive call.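 How the source made its calls: active means every replicate test called active, each showing a drop in signal with a fitted potency within twice the top tested dose; inconclusive means tests disagree, or fits are weak, flat midrange or poor; inactive means every test flat, rising or fitted past the limit.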
# Assay: A549 cell cytotoxicity, dose response, cytotoxicity control, CellTiter-Glo luminescence, dry powder, set 18 (AID 1117290)
# Conditions: A549 viability, CellTiter-Glo ATP luminescence, 72 h; series mostly up to 26 µM; activity change, negative = cytotoxicity: at the top concentration
row,SMILES,"activity change, negative = cytotoxicity [%]"
1,CC(=O)N1CCN(C(=O)C2(NC(=O)Nc3cccc(F)c3)CCCCC2)CC1,-10.3
2,COc1ccc(C(=O)O)cc1S(=O)(=O)Nc1cc(C(F)(F)F)ccc1N1CCN(C(C)=O)CC1,-10.6
3,COc1ccc(C(=O)Nc2cc(C(F)(F)F)ccc2N2CCCCC2)cc1S(=O)(=O)O,-16.3
4,COc1ccc(C(=O)Nc2cccc(C(F)(F)F)c2)cc1S(=O)(=O)O,-21.9
5,O=[N+]([O-])c1ccc(S(=O)(=O)Nc2cc(C(F)(F)F)ccc2N2CCCCC2)c([N+](=O)[O-])c1,-4.1
6,Cc1ccc(NC(=O)NC2(C(=O)N3CCN(c4ccccc4)CC3)CCCCC2)cc1,-10.4
7,CC(=O)N1CCN(C(=O)C2(NC(=O)Nc3ccc(F)cc3)CCCC2)CC1,-13.4
8,COc1ccc(C(=O)O)cc1S(=O)(=O)Nc1cccc(N2CCCCC2)c1C(F)(F)F,-4.71
9,Cc1ccc(NC(=O)NC2(C(=O)N3CCNCC3)CCCCC2)cc1,-9.57
10,N#Cc1ccc(S(=O)(=O)Nc2cc(C(F)(F)F)ccc2N2CCCCC2)cc1,-14.7

# — PubChem BioAssay AID1117290 (Broad Institute, 2014)
